Only some compounds are listed: those with a hit (about 3.5% of all), similar ones and a draw of the others.
GPR151 activ = activators of human GPR151; Q8TDV0; PathHunter beta-arrestin GPR151 cells, luminescence; activation, % at 11.2 µM; 650,000 compounds, 1% hits; in the data active = activation above about 4.9%
MITF inh = blocks human microphthalmia-associated transcription factor | AID 1259374 | AlphaScreen MITF homodimerization, bead proximity signal | 650,000 compounds, 0.91% hits | inhibition, % at 2.6 µM; in the data active = inhibition above about 50%
TEAD-YAP inh = TEAD-YAP interaction inhibition | inhibition, % at 9.12 µM | 640,000 compounds, 1.4% hits | HEK-TIYL cells, TEAD-Gal4/YAP UAS-luciferase luminescence | AID 1259422; in the data active = inhibition above about 32%
FBW7 activator = activators of human E3 ligase FBW7. Q969H0. AlphaScreen FBW7–phospho-cyclin E peptide binding, activator screen. normalized activity (activation), % at 26.1 µM. 650,000 compounds, 0.13% hits; in the data active = normalized activity above about 1.9%;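 also: purified mutant Fbw7 with reduced substrate affinity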
Target sequence (Q969H0 whole entry, looked up): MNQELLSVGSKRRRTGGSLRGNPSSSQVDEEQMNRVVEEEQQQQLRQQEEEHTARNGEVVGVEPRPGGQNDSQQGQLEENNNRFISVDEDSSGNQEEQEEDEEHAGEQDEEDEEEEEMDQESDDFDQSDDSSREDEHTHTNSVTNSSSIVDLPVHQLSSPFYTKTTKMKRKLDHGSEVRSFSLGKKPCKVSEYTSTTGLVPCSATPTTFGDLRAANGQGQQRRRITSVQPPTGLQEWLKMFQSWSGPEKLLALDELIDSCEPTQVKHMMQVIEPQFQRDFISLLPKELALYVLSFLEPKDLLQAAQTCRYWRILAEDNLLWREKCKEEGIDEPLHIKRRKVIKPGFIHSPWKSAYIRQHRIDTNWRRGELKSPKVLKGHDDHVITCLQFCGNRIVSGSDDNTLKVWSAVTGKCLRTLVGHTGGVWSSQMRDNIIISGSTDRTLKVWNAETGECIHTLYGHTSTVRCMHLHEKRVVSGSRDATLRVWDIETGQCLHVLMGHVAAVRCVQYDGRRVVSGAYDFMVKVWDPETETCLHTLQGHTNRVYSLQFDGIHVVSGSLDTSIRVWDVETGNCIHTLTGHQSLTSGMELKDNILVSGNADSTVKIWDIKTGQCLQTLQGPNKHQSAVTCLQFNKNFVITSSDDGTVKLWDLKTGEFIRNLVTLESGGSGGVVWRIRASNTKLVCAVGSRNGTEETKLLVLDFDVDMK
MITF confirm = human MITF inhibition, confirmation; shares compounds with MITF inh; AlphaScreen MITF homodimerization, biotin/His-MITF beads; inhibition, % at 2.6 µM; 4,700 compounds, 16% hits;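 active = inhibition above a cutoff derived from the DMSO control wells, cut at about 28% in these data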;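 also: inhibitors lower the bead chemiluminescence by keeping MITF from dimerizing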
AlphaScreen DR = AlphaScreen optical interference, dose response counter-screen; shares compounds with MITF inh; AlphaScreen optical interference counterscreen, cell-free; IC50, µM; 480 compounds, 6% hits; AID 1259373; call rule not given here
AlphaScreen intf2 = optically interferes with AlphaScreen signal. inhibition, % at 2.6 µM. AID 1259376. LysRS AlphaScreen counterscreen, signal interference, triplicate. shares compounds with MITF inh. 4,700 compounds, 7.6% hits;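 active = inhibition above a cutoff derived from the DMSO control wells, cut at about 30% in these data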
Of the large screens only hits and unclear results are named; the others gave an inactive call (follow-up assays come after a bar, where shown); ! = not active in a repeat.

Cc1ccc2c3c(ccc2n1)NC1=C(C(=O)CCC1)C3c1ccccn1 (stereo not given)	MITF inh 63 | MITF confirm inactive | AlphaScreen intf2 inactive
O=[N+]([O-])c1ccccc1OCCNC1CCCC1	MITF inh 52 | MITF confirm inactive | AlphaScreen intf2 inactive
O=C(CCCCC1SCC2NC(=O)NC21)NC1(c2ccc(F)cc2)CCCC1 (stereo not given)	MITF inh 109 | MITF confirm 88 | AlphaScreen DR 4.3 | AlphaScreen intf2 inactive
CC1CN(CCOCCOc2ccccc2-c2ccccc2)CC(C)O1 (stereo not given)	MITF inh 71.5 | MITF confirm inactive | AlphaScreen intf2 inactive
O=C(CN1C(=O)CCC1=O)Nc1nc(-c2ccc3c(c2)CCCC3)cs1	none
CC(=O)c1ccc(OCC(=O)NC2=NCCS2)cc1	none
CC(=O)Nc1ccc(NC(=O)c2cnc(Nc3ccc(N4CCOCC4)cc3)s2)cc1	none
Cc1ccccc1C1(CC(=O)N2CCOCC2)CC(=O)N(Cc2ccncc2)C1=O (stereo not given)	none
Cc1cc(C)n(C(=O)/C=C/c2ccco2)n1	MITF inh 77.6 | MITF confirm 67.0 | AlphaScreen DR inactive | AlphaScreen intf2 inactive
O=C(CNCc1cccnc1)N(c1ccccc1)c1ccccc1	MITF inh 95 | MITF confirm inactive | AlphaScreen intf2 inactive
O=C(CC(NCc1ccccc1)C(=O)O)Nc1cccc(C(F)(F)F)c1 (stereo not given)	MITF inh 89 | MITF confirm inactive | AlphaScreen intf2 inactive
O=C(N/N=C/c1cccc2cccnc12)c1cccc([N+](=O)[O-])c1	MITF inh 53.0 | MITF confirm 55.8 | AlphaScreen intf2 100.3
O=C1CCCN1CCCNc1nc(-c2ccccc2)nc2c1ncn2-c1ccsc1	none
Cc1ncn(-c2ccc(Nc3ncc4cccc(-c5ccccc5F)c4n3)cc2)n1	none
COc1cc2cc3c(N)c(C(=O)Nc4sc(C)c(C)c4C#N)sc3nc2cc1OC	MITF inh 62 | MITF confirm 70 | AlphaScreen DR inactive | AlphaScreen intf2 inactive
CC1CCCN(C2(O)C(=O)Nc3c(C(F)(F)F)cccc32)C1 (stereo not given)	none
CCOc1ccc(-n2c(N)c(C#N)c3nc4ccccc4nc32)cc1	none
CCN1CCN(CCCOc2ccc3c(c2)CCC3)CC1	MITF inh 61 | MITF confirm inactive | AlphaScreen intf2 inactive
Cc1ccc([N+](=O)[O-])c(OCCOCCN2CCN(Cc3ccccc3)CC2)c1	MITF inh 70 | MITF confirm inactive | AlphaScreen intf2 inactive
Oc1c(C(Nc2ncccn2)c2ccco2)ccc2cccnc12 (stereo not given)	none
Clc1ccccc1CN1CCN(C2C3CC4CC(C3)CC2C4)CC1 (stereo not given)	MITF inh 75 | MITF confirm inactive | AlphaScreen intf2 inactive
O=C(c1cccnc1)N1CCN(C2CCCC2)CC1	MITF inh 64 | MITF confirm inactive | AlphaScreen intf2 inactive
Cc1cc(Cl)c(S(N)(=O)=O)cc1OCC(=O)NC1CCCCC1	none
COc1ccc(CNC(=O)N2CCN(CC(=O)c3ccco3)CC2)cc1OC	MITF inh 54 | MITF confirm inactive | AlphaScreen intf2 inactive
N#Cc1cc[n+](CC(=O)c2cccc([N+](=O)[O-])c2)cc1	MITF inh 63 | MITF confirm inactive | AlphaScreen intf2 inactive
Fc1cnc(Nc2ccc(-n3cnc(N4CCOCC4)n3)cc2)nc1-c1cccc(N2CCOCC2)c1	none
Cc1ccc(S(=O)(=O)N2CCN(Cc3ccccc3Br)CC2)cc1	MITF inh 61 | MITF confirm inactive | AlphaScreen intf2 inactive
Cc1ccc(C)c(NC(=O)CC(NCCN)C(=O)O)c1 (stereo not given)	MITF inh 81 | MITF confirm 36 | AlphaScreen intf2 58
O=C(c1ccncc1)N1CCN(Cc2cccc(Br)c2)CC1	MITF inh 65.4 | MITF confirm inactive | AlphaScreen intf2 inactive
N#Cc1cccc(NC(=O)CCCc2ccccc2)c1	none
CCOC(=O)c1ccc(NC(=O)c2ccc(C)s2)cc1	none
CC(C)Sc1ccc(-c2ccccc2C=O)cn1	MITF inh 114 | MITF confirm inactive | AlphaScreen intf2 inactive
O=C(NCCc1cnc[nH]1)c1ccc2c(c1)CC(c1nc3ccc(-c4cn[nH]c4)cc3c(=O)[nH]1)CO2 (stereo not given)	none
Cc1ccc(N[C@@H]2OC[C@@H](O)C(O)C2O)cc1N[C@@H]1OC[C@@H](O)C(O)C1O (stereo not given in full)	MITF inh 72 | MITF confirm 71 | AlphaScreen intf2 inactive
CSc1ccc(CN2CCN(S(=O)(=O)c3ccccc3[N+](=O)[O-])CC2)cc1	MITF inh 57 | MITF confirm inactive | AlphaScreen intf2 inactive
Cc1cccc2cc(CN(Cc3ccco3)C(=O)C3CC3)c3nnnn3c12	none
COc1ccc(CN(C)C2CCN(C)CC2)c(C)c1C	MITF inh 59 | MITF confirm inactive | AlphaScreen intf2 inactive
CC(NC(=O)c1ccc(C(C)(C)C)cc1)C(N)=O (stereo not given)	none
N#CC1=C(N)N(c2sc3c(c2C#N)CCCCC3)C2=C(C(=O)CCC2)C1c1ccc([N+](=O)[O-])cc1 (stereo not given)	none
Cc1cc(C)nc(SCC(=O)N/N=C/c2c(C)nn(-c3ccccc3)c2C)n1	none
COc1ccccc1CN1CCN(CC2CC3C=CC2C3)CC1 (stereo not given)	MITF inh 69 | MITF confirm inactive | AlphaScreen intf2 inactive
CCS(=O)(=O)N1CCN(Cc2cc(Br)ccc2OC)CC1	MITF inh 52 | MITF confirm inactive | AlphaScreen intf2 inactive
CCN(CC)C(=O)CN1C(=O)c2ccccc2C1=O	none
CN1CCc2c1nc1ccccc1c2NC(=O)CNC1CC1	MITF inh 52.9 | MITF confirm inactive | AlphaScreen intf2 inactive
COc1ccc(N(Cc2cccs2)C(=O)CCl)cc1	none
CC(=O)Nc1ccnn1C1CCN(Cc2cccc(OC3CCCC3)c2)CC1	MITF inh 56 | MITF confirm inactive | AlphaScreen intf2 inactive
Nc1cc(Br)cnc1N	MITF inh 78 | MITF confirm 80 | AlphaScreen DR inactive | AlphaScreen intf2 inactive
CCOc1ccc(CN2CCN(Cc3ccc(OC)cc3OC)CC2)cc1	MITF inh 68 | MITF confirm inactive | AlphaScreen intf2 inactive
NC(=O)c1ccc(-c2cccs2)s1	MITF inh 59.3 | MITF confirm 38.7 | AlphaScreen DR inactive | AlphaScreen intf2 inactive
O=C1CC(c2ccccc2)=NO1	MITF inh 56.0 | MITF confirm inactive | AlphaScreen intf2 inactive
COc1ccccc1N1CCN(CC(=O)Nc2ccc(C(N)=O)cc2)CC1	none
CCCNC(=O)c1ccc(CN(c2ccccc2)S(C)(=O)=O)cc1	none
FC(F)(F)c1ccc(Cn2cnc3c(NCCOc4ccccc4)nc(N4CCOCC4)nc32)cc1	none
CCOC(=O)c1cnc(-n2[nH]c(C)c(Cc3ccccc3)c2=O)[nH]c1=O	MITF inh 96 | MITF confirm 87 | AlphaScreen intf2 100
COCCNC(=O)c1cn(C2CCCCC2)c(=O)c2c1c1ccccc1n2C	none
